Rows were chosen to be rich in hits. Some 14% of all compounds tested hit in one or more screens of this group.
HCMV antiviral: human cytomegalovirus inhibition; activity change, negative = inhibition, % at 57.5 µM; hit rate 4.5% among 410,000; AID 1259415; HFF cells, HCMV-luciferase reporter, 72 h; active compounds read low; in the data active means activity change below about -60%; inconclusive means no clear call, values can overlap the other calls; inactive means above about -39%
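Screen run at 2 compound doses on HFFs infected with reporter HCMV, MOI 1 PFU/cell. Luciferase activity from cell lysates at 72 h post infection gave inhibition relative to buffer-only and Salinomycin wells.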
HCV inh: inhibitors of hepatitis C virus infection; AID 651820; hit rate 3.4% among 340,000; Potency, µM (doses to about 41.8 µM), without a hit: at the top dose activity change, negative = inhibition, hits mostly inhibitors; Huh7.5.1 HCVcc-Cre infection, luciferase reporter, 44 h; further: potency means the concentration at half of the fitted maximal effect
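HCVcc-Cre virus at an moi near 0.5 was added right after compound to cells cultured 4 h from seeding (1,000 cells/well). Luciferase activity was determined 44 h later, 15 min after substrate addition at RT.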
Pf growth 96h: P. falciparum growth inhibition at 96 hours; hit rate 6.9% among 320,000; P. falciparum luciferase reporter growth, 96 h; Potency, µM (top dose mostly 28.7 µM), for the others: top-dose activity change, negative = inhibition, hits mostly inhibitors; further: potency means the concentration at half of the fitted maximal effect
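Two parasite generations (96 h, 37 C, 5% CO2) of compound exposure in infected erythrocytes (0.05% parasitemia, 2% hematocrit). Luciferase-reporter P. falciparum; decreased luminescence indicates inhibited growth, aimed at apicoplast-acting delayed death.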
Lassa entry inh: Lassa virus entry inhibition. Lassa virus pseudotype entry inhibition, cell reporter. Potency, µM (series often up to 37.9 µM), for the others: top-dose activity change, negative = inhibition, actives largely listed as inhibitors. hit rate 1.2% among 300,000; calls by dose curve; tested in HEK293 cells; further: potency means the concentration at half of the fitted maximal effect; nearly all actives have a fitted effect of over 50% in size
MARV entry inh: blocks Marburg virus binding to or entry into cells. Marburg virus pseudotyped entry inhibition, cell reporter. Potency, µM (doses to about 37.8 µM), without a hit: top-dose activity change, negative = inhibition, usual class: inhibitors. hit rate 1.8% among 300,000. AID 540276; calls by dose curve; tested in HEK293 cells; further: potency means the concentration at half of the fitted maximal effect
Pf growth 48h: P. falciparum growth inhibition at 48 hours (one generation). Potency, µM (titrated, usually from 28.7 µM), without a hit: at the highest dose activity change, negative = inhibition, hits mostly inhibitors. AID 504832. P. falciparum luciferase growth in erythrocytes, 48 h. hit rate 5.9% among 310,000; further: potency means the concentration at half of the fitted maximal effect
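Here the parasites carry a stable luciferase gene and grow inside erythrocytes in Albumax-based RPMI medium with compound for one erythrocytic cycle. Activity is scored as loss of luminescent signal.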
Active calls of the source: *; ? = inconclusive; · = not tested or not shown; ! = repeats disagree; [ ] = dose if it differs, or a comment. Unless noted, the call rests on the fitted dose curve; in most records, active means well fitted inhibition curve with a large enough effect; inconclusive means small, poorly fitted or top-dose-only effect, or another doubt; inactive means no such curve, though single readings can be large or run the other way. On the % scale 0 is the no-effect control and ±100 the full control effect.

SMILES	HCMV antiviral	HCV inh	Pf growth 96h	Lassa entry inh	MARV entry inh	Pf growth 48h
COc1ccc2c(C)c(CC(=O)N3C[C@H]4C[C@@H](C3)c3cccc(=O)n3C4)c(=O)oc2c1C	2.0	1.8%	?	·	·	-0.5%
Cc1ccc2cc(C#N)c(N3CCCN(C(=O)C4CCCO4)CC3)nc2c1 (stereo not drawn)	17.4	1.4%	?	-29.2%	1.6%	2.94µM*
Cc1ccc(-c2cc(-c3ccc(C)cc3)[n+](-c3ccc(C(=O)[O-])cc3)c(-c3ccc(C)cc3)c2)cc1	-17.0	2.51µM*	?	·	·	3.7µM*
Cc1nnc(NCc2ccc(F)cc2)c2c1nnn2Cc1ccccc1Cl	21.3	·	·	-0.7%[46.1 µM]	?	·
CC(=O)CSc1cc(-c2ccccc2)nc2ncnn12	-23.9	4.3%	-18.5%	11.2%[46.1 µM]	2.5%[46.1 µM]	4.5%
O=C1Nc2cc(C(=O)NCCCN3CCCC3)ccc2S/C1=C/c1cccc(Cl)c1	82.2	·	·	·	·	·
O=S(=O)(NC(=S)c1ccccc1)c1ccccc1	-35.7	?	·	10.8%[46.1 µM]	1.2%[46.1 µM]	·
COc1ccc(Cl)cc1C(=O)Nc1ccc(S(=O)(=O)N2CCCC2)cc1	-101.5*	10.8%	·	-1.6%	12.9%	39.9%
COc1ccc(C(=O)OCC(=O)NC23CC4CC(CC(C4)C2)C3)c(O)c1	-26.6	·	·	·	·	·
CCOC(=O)c1c(C)n(-c2ccc(C)cc2)c2ccc(OCC(O)CN3CCN(C)CC3)cc12 (stereo not drawn)	?	?	122.6%	?	?	9.28µM*
O=C(Nc1cccc(Cl)c1)/C(=C\c1cccnc1)NC(=O)c1ccco1	8.2	3.4%	11.1%[5.75 µM]	·	·	-13.7%[5.75 µM]
COC(=O)CSc1nc2c(c(-c3ccco3)c1C#N)CCCC2	·	?	·	-12.9%	10.1%	1.85µM*
CCOc1ccc(-n2c(C)c(C(C)=O)c(C(C)=O)c2C)cc1	?	1.9%	-16.1%	1.3%	-0.5%	-8.5%
OC[C@@H](O)C(O[C@@H]1O[C@@H](CO)[C@H](O)[C@H](O)[C@H]1O)[C@H](O)[C@@H](O)CO (stereo partly drawn)	·	·	?	·	·	-23.0%
CC1(C(=O)Nc2cccc(C(F)(F)F)c2)Cc2ccccc2C(=O)O1 (stereo not drawn)	-4.6	·	·	0.0%[46.1 µM]	-25.1%[46.1 µM]	·
[O-]/C(=C(\C(=S)Nc1cccc2ccccc12)[n+]1ccccc1)c1ccc(OC(F)F)cc1	12.4	-19.4%	14.7µM*	-0.9%	1.7%[46.1 µM]	?
COc1ccc(Br)c(Cn2c(C)c(C(=O)N(C)Cc3ccc(F)cc3)sc2=O)c1	-85.0*	·	·	·	·	·
Clc1ccc(COc2ccccc2CNCc2cccnc2)cc1	-30.3	10µM*	4.65µM*	-24.7%	?	·
COc1ccc(CCNCC(=O)Nc2ccccc2C(F)(F)F)cc1	?	-17.3%	-27.8%	18.5%	-4.0%[46.1 µM]	13.1µM*
O=C(NCCc1ccccc1Cl)c1ccc2c(c1)nc1n2CCCCC1	-80.6*	·	·	?	·	·
N#CC(OC(=O)c1ccccc1)c1ccccc1 (stereo not drawn)	8.6	6.4%	·	·	·	·
CC(=O)Cc1nsc(NC(=O)c2ccccc2)n1	-64.3*	22.0%	-10.7%	18.0%	-1.6%	38.5%
CCOc1ccc(NC(=O)CN(c2ccc(OC)cc2)S(=O)(=O)c2cccs2)cc1	-15.0	3.4%	-10.2%	·	·	-5.6%
Cc1n[nH]c(=S)n(/N=C/c2cccs2)c1=O	17.4	11.2%	?	?	12.7%[46.1 µM]	0.928µM*
Cc1ccc(Cn2cc(CN3CC(N4CCCC4)CS3(=O)=O)nn2)cc1 (stereo not drawn)	-9.4	·	·	·	·	·
Cc1ccc(COc2ccc(CNCCCN3CCCCCC3=O)cc2)cc1	-39.9	?	0.2%	?	?	?
O=C(NCc1ccc(C(=O)O)cc1)OCc1ccccc1	61.0	12.0%	?	-22.6%	-2.2%[46.1 µM]	12.7%

Bioassay records deposited in PubChem by National Center for Advancing Translational Sciences (NCATS).
